Results: PubChem BioAssay (Tox21)
Inconclusive results are not listed. Values without a mark were called inactive. The source made the active and inactive calls. The call rests on the fitted dose curve; in most records, active means well fitted inhibition curve with a large enough effect in the signal ratio in the repeat runs, with a control signal flat; inconclusive means weak or mixed curves, or effect the other way; inactive means flat fitted curve, though single readings scatter; the % refers to the signal ratio.

Target: D(2) dopamine receptor (Homo sapiens) (UniProt P14416)
Sequence (P14416 whole entry, looked up): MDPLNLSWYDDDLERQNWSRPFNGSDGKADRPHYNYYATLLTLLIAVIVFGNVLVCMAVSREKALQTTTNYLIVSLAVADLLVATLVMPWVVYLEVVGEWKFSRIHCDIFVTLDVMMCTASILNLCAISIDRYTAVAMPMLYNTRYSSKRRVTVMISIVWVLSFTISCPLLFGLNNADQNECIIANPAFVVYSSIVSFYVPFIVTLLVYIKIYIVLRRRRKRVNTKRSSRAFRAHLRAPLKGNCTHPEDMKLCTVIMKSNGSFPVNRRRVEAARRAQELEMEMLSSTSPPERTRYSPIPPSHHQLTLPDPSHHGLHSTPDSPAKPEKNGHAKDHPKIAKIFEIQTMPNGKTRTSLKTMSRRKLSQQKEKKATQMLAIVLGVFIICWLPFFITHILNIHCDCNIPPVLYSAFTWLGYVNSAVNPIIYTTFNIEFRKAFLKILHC
Experiment: Dopamine D2 receptor (DRD2) small molecule antagonists, cell-based qHTS assay (AID 1963595)
Settings: HEK293-DRD2 cAMP HTRF antagonist mode; series mostly up to 92.4 µM; activity change, negative = inhibition: at the top concentration
Method in brief: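 HEK293 cells stably expressing DRD2, preincubated with 0.1 mM Ro20-1724 and compounds 10 min, were stimulated with 200 nM NKH477 plus 12 nM quinpirole for 30 min at room temperature; cAMP measured by HTRF (665/620 nm).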
On the % scale 0 is the no-effect control and ±100 the full control effect.

Structure (SMILES) | activity change, negative = inhibition | Potency
CC(C)=CC(C)(C)C | -0.737% | 
CCCC/C=C/CCCCO | 8.76% | 
C[C@H](CS)C(=O)N1CCC[C@H]1C(=O)O | -0.217% [at 42.5 µM] | 
C/C=C1\[C@H]2C=C(C)C[C@]1(N)c1ccc(=O)[nH]c1C2 | 0.249% [at 42.5 µM] | 
C[C@@H]1C[C@H]2O[C@@]3(O[C@@H]2C(C)(C)O)[C@H](O)[C@@]2(C)[C@@H]4CC[C@H]5C(C)(C)[C@@H](O[C@@H]6OC[C@@H](O)[C@H](O)[C@H]6O)CC[C@@]56C[C@@]46CC[C@]2(C)[C@@H]13 | -0.434% [at 42.5 µM] | 
CCCCCC(C)OC(=O)COc1ccc(Cl)c2cccnc12 (configuration not stated) | 0.365% | 
Cc1ccccc1N=Nc1ccc(N=Nc2c(O)ccc3ccccc23)c(C)c1 | 5.24% [at 42.5 µM] | 
Brc1c(NC2=NCCN2)ccc2nccnc12 | 5.69% [at 42.5 µM] | 
O=C(NCC(O)CO)c1c(I)c(C(=O)NCC(O)CO)c(I)c(N(CCO)C(=O)CO)c1I (configuration not stated) | -2.65% [at 42.5 µM] | 
O=[N+]([O-])c1ccc2ncccc2c1 | 4.28% | 
Oc1ccc(C2(c3ccc(O)c(C4CCCCC4)c3)CCCCC2)cc1C1CCCCC1 | -2.53% | 
Cc1cc(-c2ccc(N=Nc3cc(S(=O)(=O)O)c4ccccc4c3N)c(C)c2)ccc1N=Nc1cc(S(=O)(=O)O)c2ccccc2c1N | 0.671% | 
CCN(CC)CC | -10.2% | 
CO | 0.0437% | 
O=C(c1ccccc1)c1ccc(O)cc1O |  | inactive
COC(=O)/C=C/C(C)=C\C=C\C(C)=C\C=C\C=C(C)\C=C\C=C(C)\C=C\C(=O)O | -1.62% | 
C[C@H]1[C@H](NC(=O)/C(=N/OC(C)(C)C(=O)O)c2csc(N)n2)C(=O)N1S(=O)(=O)O (stereo in doubt) | 3.75% [at 42.5 µM] | 
